RORgamma inh: qHTS for inhibitors of ROR gamma transcriptional activity; actives 5.4% (n = 310,000); Drosophila S2 Gal4-RORgamma UAS-luciferase reporter, 20 h; Potency, µM (doses to about 53.6 µM), hits mostly inhibitors; Nuclear receptor ROR-gamma (Mus musculus), P51450; further: nearly all actives have a fitted effect of over 60% in size
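In this cell-based reporter format, copper sulfate (700 uM final) drives Gal4–ROR gamma fusion expression from a metallothionein promoter in Drosophila Schneider cells; compounds preincubated 1 hr, reporter read after 20 hr at ambient temperature.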
B2AR arrestin: qHTS assay of beta-arrestin-biased ligands of beta2-adrenergic receptor | Beta-2 adrenergic receptor (Homo sapiens), P07550 | beta-arrestin recruitment to beta2AR, cell-based reporter | Potency, µM (doses to about 46.1 µM), usual class: activators | actives 0.02% (n = 330,000) | AID 492947, 2010; further: nearly all actives have a fitted effect of over 65% in size
Gal4-VP16 FLuc: VP16 counterscreen qHTS for inhibitors of ROR gamma transcriptional activity; Drosophila S2 Gal4-VP16 UAS-luciferase, luminescence, 20 h; Potency, µM (titrated, usually from 53.6 µM), most hits filed as inhibitors; actives 3.5% (n = 310,000); AID 2546, 2010;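 further: Gal4-VP16 expression switched on by copper sulfate through the metallothionein promoter; nearly all actives have a fitted effect of over 50% in size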
ELG1 repair inh: qHTS screen for small molecules that inhibit ELG1-dependent DNA repair in human embryonic kidney (HEK293T) cells expressing luciferase-tagged ELG1. HEK293T ELG1-luciferase reporter, luminescence, 16 h; DNA damage induced by 5-fluorouridine. actives 2.3% (n = 330,000). Potency, µM (series often up to 46.1 µM), hits mostly inhibitors; further: nearly all actives have a fitted effect of over 55% in size
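Cells (2,000 per well) received 5-fluorouridine plus test compound or DMSO and were incubated 16 hr at 37 °C, 5% CO2. Luciferase activity was read by luminescence 30 min after ONE-Glo addition; signal suppression marked inhibition of damage-induced ELG1 function.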
TSHR antagonist: Antagonists of the Thyroid Stimulating Hormone Receptor: HTS campaign; TSHR-expressing cells, TSH-stimulated cAMP HTRF, 2 h; hits give low values; actives 0.2% (n = 330,000); activity change, negative = inhibition, % at 11.5 µM; Thyrotropin receptor (Homo sapiens), P16473;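 active means activity change below a set negative limit, meaning inhibition stronger than a set level, cut at about -70% in these data; inconclusive means activity change between two set negative limits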
Target sequence (P16473 whole entry, looked up): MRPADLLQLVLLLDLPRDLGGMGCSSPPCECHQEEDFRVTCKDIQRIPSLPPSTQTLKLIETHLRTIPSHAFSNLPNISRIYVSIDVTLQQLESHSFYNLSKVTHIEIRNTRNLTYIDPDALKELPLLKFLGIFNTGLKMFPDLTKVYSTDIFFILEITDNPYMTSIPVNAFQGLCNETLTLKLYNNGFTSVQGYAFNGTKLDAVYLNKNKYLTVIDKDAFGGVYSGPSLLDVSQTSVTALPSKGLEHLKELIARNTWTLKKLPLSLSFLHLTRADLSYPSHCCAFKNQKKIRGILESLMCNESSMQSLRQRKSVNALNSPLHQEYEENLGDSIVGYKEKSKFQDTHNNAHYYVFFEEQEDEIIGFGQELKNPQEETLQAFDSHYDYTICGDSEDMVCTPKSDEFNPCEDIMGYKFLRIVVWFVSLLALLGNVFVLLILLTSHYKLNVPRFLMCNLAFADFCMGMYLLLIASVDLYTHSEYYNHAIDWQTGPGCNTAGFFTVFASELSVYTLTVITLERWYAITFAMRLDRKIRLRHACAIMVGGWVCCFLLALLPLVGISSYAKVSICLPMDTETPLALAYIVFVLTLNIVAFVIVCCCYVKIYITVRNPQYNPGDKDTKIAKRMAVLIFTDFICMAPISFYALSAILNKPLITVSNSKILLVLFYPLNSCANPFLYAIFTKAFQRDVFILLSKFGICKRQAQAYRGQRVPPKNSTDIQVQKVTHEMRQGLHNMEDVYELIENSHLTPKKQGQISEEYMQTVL
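TSHR-expressing cells, 200/well, pre-treated with compound, then stimulated with EC80 TSH (4nM final) for 2 hours at 37 deg C. cAMP measured by competitive HTRF: anti-cAMP cryptate antibody in lysis buffer plus cAMP-d2, read after 30 minutes at room temperature.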
Large screens that a line does not name were inactive; ! = not confirmed by another sample. A selection: hits, their analogues and other compounds. The true share with any hit is near 7.5%. Unless noted, the call rests on the fitted dose curve; in most records, active means well fitted curve in the direction sought with a large enough effect; inconclusive means small, poorly fitted or top-dose-only effect, or another doubt; inactive means no such curve, though single readings can be large; an effect the other way counts as inactive or inconclusive.

CCn1c(SCc2ccccc2Cl)nc2ccccc21	RORgamma inh 10µM, ELG1 repair inh inconclusive
CNc1ccccc1C(C)(C)c1cc(-c2cccc(OC)c2)no1	RORgamma inh 1.4µM, Gal4-VP16 FLuc inconclusive, ELG1 repair inh 1.5µM
COC(=O)CN1C(=O)S/C(=C/c2ccc(N3CCCCC3)o2)C1=O	RORgamma inh inconclusive, Gal4-VP16 FLuc 5µM, ELG1 repair inh inconclusive
NC(=S)N/N=C/c1ccc(-c2ccccc2)o1	RORgamma inh 1.4µM, B2AR arrestin inconclusive, Gal4-VP16 FLuc 5µM
COCc1cc(C)nc(OCC(=O)N/N=C/c2ccccc2O)c1C#N	RORgamma inh 16µM, ELG1 repair inh inconclusive
CCSc1nnc(NC(=O)CSc2nccn2-c2cccc(C)c2C)s1	RORgamma inh 10µM, Gal4-VP16 FLuc inconclusive, ELG1 repair inh inconclusive
CC(=O)O[C@H](C(=O)O[C@@H]1C[C@@H](CCC[C@H]2O[C@H](C(=O)OC(C)C)CC[C@@H]2C)O[C@@H](CC#N)C1)c1ccccc1	none (no result: B2AR arrestin, ELG1 repair inh, TSHR antagonist)
CC[n+]1c(/C=C/C=C/N(C(C)=O)c2ccccc2)sc2ccccc21	none
COc1ccc2c(c1)OC(=O)CC2c1ccc2c(c1)OCO2 (stereo unspecified)	none (no result: B2AR arrestin, ELG1 repair inh, TSHR antagonist)
COc1ccc(C#CC2C=CC(Oc3cc(C)cc(C)c3)C(CO)O2)cc1 (stereo unspecified)	none (no result: B2AR arrestin, ELG1 repair inh, TSHR antagonist)
CC(=O)Nc1nc2ccccc2n1Cc1ccccc1C	RORgamma inh 2µM, Gal4-VP16 FLuc 3.16µM
O=C(NN=C1CCCC1)c1sc2ccccc2c1Cl	RORgamma inh 11.2µM, Gal4-VP16 FLuc inconclusive, ELG1 repair inh inconclusive
CN1CCN(c2nc(Nc3cccc(C(F)(F)F)c3)nc(N3CCOCC3)n2)CC1	ELG1 repair inh inconclusive
Oc1[nH]c2ccccc2c1N=Nc1nc(Nc2ccccc2)nc(N2CCOCC2)n1	ELG1 repair inh 3.7µM
COc1cccc(CNC(=O)CCCC(=O)NC(C)CCc2ccccc2)c1 (stereo unspecified)	TSHR antagonist -130
NNc1nc(-c2ccccc2Cl)c2cc(Br)ccc2n1	RORgamma inh 11.2µM, Gal4-VP16 FLuc inconclusive
COc1cc(C(=O)N2CCN(c3ncnc4sc(C)c(C)c34)CC2)cc(OC)c1OC	RORgamma inh inconclusive, Gal4-VP16 FLuc 4µM, ELG1 repair inh 6.5µM
CCOC(=O)C1=C(C)NC(SCC(=O)Nc2nc(C)cs2)=C(C#N)C1c1cccs1 (stereo unspecified)	ELG1 repair inh 20.6µM
COc1cccc(CNC(=O)CCC2CCCN(c3cc(C)nc(N)n3)C2)c1 (stereo unspecified)	none
O=C(CC12CC3CC(CC(C3)C1)C2)NC(=S)NCc1ccco1	RORgamma inh 3.5µM, Gal4-VP16 FLuc inconclusive, ELG1 repair inh inconclusive
COc1ccc2[nH]c(C)c(CCN(Cc3cccs3)C(=S)Nc3cccc(F)c3)c2c1	RORgamma inh 1.58µM, Gal4-VP16 FLuc inconclusive, ELG1 repair inh 16.4µM
Fc1ccc(-n2cc(-c3ccccc3)c3c(NN4CCOCC4)ncnc32)cc1	RORgamma inh 13µM, Gal4-VP16 FLuc 10µM, ELG1 repair inh inconclusive
COc1cc(/C=C/C(=O)/C=C(O)/C=C/c2ccc(O)c(OC)c2)ccc1O	RORgamma inh 16µM!, B2AR arrestin inconclusive, Gal4-VP16 FLuc inconclusive, ELG1 repair inh inconclusive
O=C(O)c1ccc(COc2ccc(CO)cc2Cl)cc1	RORgamma inh inconclusive, Gal4-VP16 FLuc inconclusive, ELG1 repair inh inconclusive
CC(C)N(Cc1ccccc1)C(C)C (tested in a mixture with another compound)	none (no result: B2AR arrestin, ELG1 repair inh, TSHR antagonist)
CC1=CC(C)(C)Nc2ccc(OC(=O)c3cccnc3)cc21	RORgamma inh 0.5µM, Gal4-VP16 FLuc 0.79µM
O=S1(=O)c2cccc3cccc(c23)N1CCCN1CCN(c2ccc(F)cc2)CC1	none (no result: B2AR arrestin, ELG1 repair inh, TSHR antagonist)
CCOC(=O)c1c(C)[nH]c(C(=O)OCC(=O)Nc2cc(C)nn2-c2ccccc2)c1C	ELG1 repair inh inconclusive (no result: RORgamma inh, Gal4-VP16 FLuc)
COc1ccc(C(CNC(=O)c2cccc(NS(=O)(=O)c3ccc(Br)cc3)c2)N(C)C)cc1 (stereo unspecified)	none (no result: RORgamma inh, Gal4-VP16 FLuc)
COc1ccc(-n2c(=O)c(-c3cccs3)nc3cnc(OC)nc32)cc1	none (no result: B2AR arrestin, ELG1 repair inh, TSHR antagonist)
CCc1ccc2c(c1)C1(NN=C(c3ccc(C)cc3)S1)C(=O)N2 (stereo unspecified)	RORgamma inh 4µM, Gal4-VP16 FLuc 3.5µM, ELG1 repair inh inconclusive
CCN(CC)S(=O)(=O)c1cccc(-c2nnc(SCC(=O)NC)n2N)c1	Gal4-VP16 FLuc inconclusive
O=C(NC(=S)Nc1ccc(CN2CCOCC2)cc1)c1ccc(-c2ccc(Cl)cc2)o1	ELG1 repair inh inconclusive
